# Reference: PubChem BioAssay
# Assay: JC-1 mitochondrial signal, unstimulated myeloma cells – cell-based, JC-1 fluorescence, RPMI8226, 24 h, 100 nL compound, profiling panel (AID 1169); also: test concentration not given here
# Conditions: JC-1 mitochondrial potential fluorescence, higher = more signal
row,SMILES,z-score
1,O=C1OCC=C[C@H]2OC34C=CCN(Cn5nnc6ccccc65)C(=O)[C@H]3N(CCCO)C(=O)[C@@H]4[C@@H]12 (some centres not stated),-0.252
2,COC(=O)[C@@]1(Cc2ccccc2)[C@H]2c3cc(C(=O)N(C)C)n(Cc4c(CO)[nH]cc(C)c4=O)c3C[C@H]2CN1C(=O)c1ccccc1,0.445
3,COC(=O)[C@@]1(Cc2ccc(OC)cc2)[C@H]2c3cc(C(=O)N(C)C)n(Cc4ccc(Cl)c(C(F)(F)F)c4)c3C[C@H]2CN1C(=O)c1ccccc1,-0.652
4,C=CCNC(=O)[C@H]1[C@@H]2C(=O)O[C@@H](c3ccccc3)[C@@H](c3ccccc3)N2[C@@H](c2ccc(O)cc2)[C@]12C(=O)N(C(=O)OCCOC)c1ccccc12,-1.01
5,CCCCCCCCCCC(O)C1C=CC2C(=O)N(C)C(=O)C2N1NC(=O)OC(C)(C)C (configuration not stated),-0.946
6,NC(N)=NCCCn1cc(CNC(=O)[C@@H](N)Cc2ccccc2)nn1,0.714
7,CCOC(=O)C1CCCCN1 (configuration not stated),0.292
